# Source: PubChem BioAssay (NCI)
# About 83,000 compounds went through this panel and 20% of them were active in at least one assay; those are over-represented in the sample as a whole.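 Single-concentration screen, 48 h exposure, 96-well plates. Endpoint: percent growth. Below 10 = active.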 Values without a mark were called inactive. Activity calls are given as the source filed them.
# System: SR leukemia
# Test: NCI-60 one-dose screen, 48 h (100 = growth as untreated, 0 = no growth, -100 = all killed)
# Conditions: 10 µM
row,SMILES,growth
1,C=CCN(CC=C)C(=O)[C@H](CC)[C@@H]1CC[C@@H](C)[C@@H]([C@H](C)[C@@H](O)[C@@H](C)C(=O)[C@H](CC)C2O[C@]3(C=C[C@@H](O)[C@]4(CC[C@@](C)([C@H]5CC[C@](O)(CC)[C@H](C)O5)O4)O3)[C@H](C)C[C@@H]2C)O1 (stereo partly drawn),36.9%
2,O=C1CCn2c1c(O)c1ccccc1c2=O,95.1%
3,COc1ccc(-c2cc(-c3ccccc3)nc(SCCCCCCC(=O)NO)n2)cc1,21.1%
4,Cc1ccc(NC(=S)NNC(=S)Nc2ccc(C)cc2)cc1,27.4%
5,c1cncc(-c2csc(-c3c[nH]c4ccccc34)n2)c1,70%
6,CN(C)CCOc1cccc(-c2nc3sccn3c2-c2ccnc(S(C)(=O)=O)n2)c1,102%
7,CC(C)(C)c1ccc(S(=O)(=O)N[C@H]2CC[C@H]3[C@@H]4CCc5cc(OS(=O)(=O)O)ccc5[C@H]4CC[C@]23C)cc1,20.7%
8,Nc1nccc(OCCO)n1,95.9%
9,CC(C)c1ccc(C(C)C(=O)N(CC2=C(C(C)c3ccccn3)c3ccccc3C2)C(C)C)cc1 (stereo not drawn),24.2%
10,Cc1c2cnccc2c(C)c2c1c1cc(O)ccc1n2C(C)C,-17.1% (active)
11,CCc1ccc(C2=NN(c3ccc(S(C)(=O)=O)cc3)C(=O)CC2)cc1,4.42% (active)
12,COc1cc2c(cc1NC(=O)C(Cl)Cl)-c1ccc(NC(=O)C(Cl)Cl)cc1C2,86.4%
13,COc1cc(/C=C2\CCCC3=C2NC(N)=NC3c2cc(OC)c(OC)c(OC)c2)cc(OC)c1OC (stereo not drawn),1.07% (active)
